± gives the standard deviation of the averaged measurements.

The assay relates to Serratia marcescens K904 PosmB-luxCDABE reporter (pMQ747). Nature of the assay: PosmB-lux reporter fold induction (RLU/OD600 relative to no-compound control), highest over Biolog concentrations; higher = stronger Rcs reporter activation. As to conditions: wild type K904; 4 h. The procedure:
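Serratia marcescens K904 (wild type) or its isogenic ΔrcsB mutant, carrying the Rcs-dependent PosmB-luxCDABE reporter plasmid pMQ747, was grown in LB at OD600 0.1 in Biolog Phenotype MicroArray plates PM11-20 for 4 h at 30-32°C. Each compound is present at 3-4 proprietary concentrations (not stated); per the Fig. S1 legend the value given is the highest fold over those wells. Three independent trials.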
Consider `CC1(C)S[C@@H]2[C@H](NC(=O)Cc3ccccc3)C(=O)N2[C@H]1C(=O)O` [Penicillin G] (Biolog plate: PM12, well positions: A2-4), for which the “PosmB-lux reporter fold induction” value was found to be 1.66 ± 0.23.
Regarding `Cn1cnc([N+](=O)[O-])c1Sc1ncnc2[nH]cnc12` [azathioprine] (Biolog plate: PM18, well positions: B9-12), the “PosmB-lux reporter fold induction” value turned out to be 0.797 ± 0.12.
For `CO/N=C(\C(=O)N[C@@H]1C(=O)N2C(C(=O)O)=C(COC(N)=O)CS[C@H]12)c1ccco1` [Cefuroxime] (Biolog plate: PM13, well positions: D1-4), the “PosmB-lux reporter fold induction” value came to 1.85 ± 0.24.
Regarding `N.N.N.N.N.N.[Cl-].[Cl-].[Cl-].[Co+3]` [hexammine cobalt (III) chloride] (Biolog plate: PM19, well positions: H1-4), the “PosmB-lux reporter fold induction” value came to 1.64 ± 0.12.
In the case of `C[C@@H]1O[C@@H]1P(=O)(O)O` [Phosphomycin] (Biolog plate: PM16, well positions: A5-8), the “PosmB-lux reporter fold induction” value came out at 0.962 ± 0.25.
With `Nc1ccc2cc3ccc(N)cc3nc2c1` [proflavine] (Biolog plate: PM20, well positions: D1-4), the “PosmB-lux reporter fold induction” value is 1.15 ± 0.24.
The same measure for `CN[C@@H]1[C@H](O[C@H]2[C@H](O[C@H]3[C@H](O)[C@@H](O)[C@H](NC(=N)N)[C@@H](O)[C@@H]3NC(=N)N)O[C@@H](C)[C@]2(O)CO)O[C@@H](CO)[C@H](O)[C@H]1O` [dihydro-streptomycin] (Biolog plate: PM19, well positions: G5-8): 1.47 ± 0.16; for `C[C@H]1O[C@@H](n2cc(F)c(=O)[nH]c2=O)[C@H](O)[C@@H]1O` [5-fluoro-5'-deoxyuridine] (Biolog plate: PM18, well positions: H1-4): 1.12 ± 0.19; for `COc1cc(NS(=O)(=O)c2ccc(N)cc2)ncn1` [sulfamono-methoxine] (Biolog plate: PM17, well positions: C9-12): 1.35 ± 0.34.
The figure for `O=C(O)CN(CCOCCOCCN(CC(=O)O)CC(=O)O)CC(=O)O` (Biolog plate: PM14, well positions: H1-4) is 2.37 ± 0.77; for `OB(O)O` [Boric acid] (Biolog plate: PM14, well positions: C1-4) it is 1.77 ± 1.2; for `CCC(C)CCCC(=O)N[C@@H](CCN)C(=O)N[C@H](C(=O)N[C@@H](CCN)C(=O)N[C@H]1CCNC(=O)[C@H]([C@@H](C)O)NC(=O)[C@H](CCN)NC(=O)[C@H](CCN)NC(=O)[C@H](CC(C)C)NC(=O)[C@@H](CC(C)C)NC(=O)[C@H](CCN)NC1=O)[C@@H](C)O` (stereo not given in full) [Colistin] (Biolog plate: PM11, well positions: C5-8) it is 2.54 ± 0.89.
As to `[Cl-].[Li+]` [lithium chloride] (Biolog plate: PM17, well positions: F1-4), the “PosmB-lux reporter fold induction” value was determined as 1.51 ± 0.57.
Consider `CN(C)CCCN1c2ccccc2Sc2ccc(Cl)cc21` [chlorpromazine] (Biolog plate: PM17, well positions: D9-12), for which the “PosmB-lux reporter fold induction” value worked out at 2 ± 0.77.
Take `CO[C@H]1/C=C/O[C@@]2(C)Oc3c(C)c(O)c4c(O)c(cc(O)c4c3C2=O)NC(=O)/C(C)=C\C=C\[C@H](C)[C@H](O)[C@@H](C)[C@@H](O)[C@@H](C)[C@H](OC(C)=O)[C@@H]1C` [rifamycin SV] (Biolog plate: PM16, well positions: E9-12): the “PosmB-lux reporter fold induction” value turned out to be 4.24 ± 0.58.
In the case of `c1ccc(-c2ccccn2)nc1` [2,2'-Dipyridyl] (Biolog plate: PM13, well positions: B5-8), the “PosmB-lux reporter fold induction” value was 1.97 ± 0.26.
As for `Cn1nnnc1SCC1=C(C(=O)O)N2C(=O)[C@@H](NC(=O)[C@H](OC=O)c3ccccc3)[C@H]2SC1` [cefamandole nafate] (Biolog plate: PM17, well positions: G5-8), the “PosmB-lux reporter fold induction” value stood at 1.96 ± 0.53.
On to `CSCCC(N)C(=O)NO` (racemic) [DL-methionine hydroxamate] (Biolog plate: PM17, well positions: F5-8), for which the “PosmB-lux reporter fold induction” value was found to be 1.74 ± 0.48.
As for `O=C(O)c1cc(O)c(O)c(O)c1` [gallic acid] (Biolog plate: PM19, well positions: A5-8), the “PosmB-lux reporter fold induction” value was determined as 1.46 ± 0.28.
Consider `CCc1cc(C(N)=S)ccn1` [ethionamide] (Biolog plate: PM17, well positions: B9-12), for which the “PosmB-lux reporter fold induction” value is 0.853 ± 0.16.
For `CC(C(=O)O)c1cccc(C(=O)c2ccccc2)c1` (stereo not given) [ketoprofen (an NSAID)] (Biolog plate: PM18, well positions: A2-4), the “PosmB-lux reporter fold induction” value is 1.95 ± 0.79.
With `CO[C@@]1(NC(=O)Cc2cccs2)C(=O)N2C(C(=O)O)=C(COC(N)=O)CS[C@@H]21` [Cefoxitin] (Biolog plate: PM14, well positions: E1-4), the “PosmB-lux reporter fold induction” value worked out at 4.05 ± 0.85.
`Cc1ccc2c(Cl)cc(Cl)c(O)c2n1` [5,7-Dichloro-8-hydroxy-quinaldine] (Biolog plate: PM15, well positions: B9-12): the “PosmB-lux reporter fold induction” value amounted to 2.01 ± 0.87.
On to `[Cl][Fe]([Cl])[Cl]` [ferric chloride] (Biolog plate: PM16, well positions: G5-8), for which the “PosmB-lux reporter fold induction” value stood at 0.898 ± 0.3.
As to `CC(C)c1nc2nc(N)nc(N)c2nc1C(C)C` [2,4-Diamino-6,7-diisopropyl-pteridine] (Biolog plate: PM12, well positions: E1-4), the “PosmB-lux reporter fold induction” value was 2.38 ± 0.48.
Take `NC[C@@H]1O[C@H](O[C@H]2[C@@H](O)[C@H](O[C@@H]3[C@@H](O)[C@H](N)C[C@H](N)[C@H]3O[C@H]3O[C@H](CO)[C@@H](O)[C@H](O)[C@H]3N)O[C@@H]2CO)[C@H](N)[C@@H](O)[C@@H]1O` [Paromomycin] (Biolog plate: PM12, well positions: C1-4): the “PosmB-lux reporter fold induction” value was determined as 1.63 ± 0.1.
Turning to `CC(=O)O[C@H]1C[C@@]2(C)[C@@H](C[C@@H](O)[C@H]3[C@@]4(C)CC[C@@H](O)[C@@H](C)[C@@H]4CC[C@@]32C)/C1=C(\CCC=C(C)C)C(=O)O` [Fusidic acid] (Biolog plate: PM15, well positions: C5-8), the “PosmB-lux reporter fold induction” value was 1.01 ± 0.48.
Take `CC(C)NCC(O)COc1cccc2ccccc12` (racemic) [D,L-propranolol] (Biolog plate: PM20, well positions: B5-8): the “PosmB-lux reporter fold induction” value is 5.54 ± 2.8.
As to `CCN1CCN(C(=O)N[C@@H](C(=O)N[C@@H]2C(=O)N3C(C(=O)O)=C(CSc4nnnn4C)CS[C@H]23)c2ccc(O)cc2)C(=O)C1=O` [cefoperazone] (Biolog plate: PM17, well positions: G9-12), the “PosmB-lux reporter fold induction” value is 2.11 ± 0.69.
The figure for `Nc1ccc(S(=O)(=O)Nc2ccc(Cl)nn2)cc1` [sulfachloro-pyridazine] (Biolog plate: PM17, well positions: C5-8) is 1.46 ± 0.31; for `Cc1ccccc1C(OCCN(C)C)c1ccccc1` (stereo not given) [orphenadrine] (Biolog plate: PM20, well positions: B1-4) it is 2.77 ± 1.3.
On to `O.O=S(=O)([O-])[O-].O=S(=O)([O-])[O-].O=S(=O)([O-])[O-].[Al+3].[Al+3]` [aluminum sulfate] (Biolog plate: PM16, well positions: F9-12), for which the “PosmB-lux reporter fold induction” value turned out to be 1.33 ± 0.3.
Turning to `CCCCCCCCCCCC[N+](C)(C)CCOc1ccccc1` [Domiphen bromide] (Biolog plate: PM15, well positions: D5-8), the “PosmB-lux reporter fold induction” value amounted to 1.98 ± 0.26.
For the compound `NC(=O)N/N=C/c1ccc([N+](=O)[O-])o1` [5-Nitro-2-furaldehyde semicarbazone] (Biolog plate: PM15, well positions: E5-8), the “PosmB-lux reporter fold induction” value came out at 1.67 ± 0.76.
On to `CCN1CCN(C(=O)N[C@@H](C(=O)N[C@@H]2C(=O)N3[C@@H]2SC(C)(C)[C@@H]3C(=O)O)c2ccccc2)C(=O)C1=O` [Piperacillin] (Biolog plate: PM14, well positions: F5-8), for which the “PosmB-lux reporter fold induction” value amounted to 3.19 ± 1.8.
The same measure for `c1ccc(-c2nn(-c3ccccc3)[n+](-c3cccc4ccccc34)n2)cc1` [tetrazolium violet] (Biolog plate: PM20, well positions: B9-12): 0.453 ± 0.17.
For the compound `O=C1OC(CN2CCOCC2)CN1/N=C/c1ccc([N+](=O)[O-])o1` (stereo not given) [Furaltadone] (Biolog plate: PM14, well positions: A5-8), the “PosmB-lux reporter fold induction” value was found to be 1.52 ± 0.2.
The same measure for `NC[C@H]1O[C@H](O[C@H]2[C@H](O)[C@@H](O[C@H]3O[C@H](CO)[C@@H](O)[C@H](N)[C@H]3O)[C@H](N)C[C@@H]2N)[C@H](N)C[C@@H]1O` [Tobramycin] (Biolog plate: PM12, well positions: F1-4): 1.6 ± 0.2; for `[Na+].[Na+].[O]=[W](=[O])([O-])[O-]` [sodium tungstate] (Biolog plate: PM17, well positions: E9-12): 1.69 ± 0.46; for `CSc1ccc2c(c1)N(CCC1CCCCN1C)c1ccccc1S2` (stereo not given) [thioridazine] (Biolog plate: PM20, well positions: C1-4): 0.902 ± 0.17.

(Values after the supplement of paper PMC9942566.)
